The values below come from PubChem BioAssay (Tox21).

Assay [1] can be described thus: qHTS assay to identify small molecule antagonists of the sonic hedgehog signaling (Shh) pathway (AID 1259369; calls by dose curve; also: nearly all actives have a fitted effect of over 45% in size; also: potency is read from the fitted curve at half-maximal effect). An outline of the steps:
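3T3Gli1-Luc, conditioned-medium-stimulated, 24hr cpd, 37C/5% CO2; Gli1-driven firefly Luc luminescence after 30min RT with luciferase reagent. Cells plated 4hr before cpd.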

For assay [2], the target named is Estrogen receptor beta (Homo sapiens) (UniProt Q92731). Description: qHTS assay to identify small molecule agonists of the estrogen receptor beta (ER-beta) signaling pathway (AID 1259377; active = well fitted activation curve with a large enough effect in the signal ratio in the repeat runs, not every such curve was filed as active; the % refers to the signal ratio). An outline of the steps: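 HEK293T ER-beta-UAS-bla; 2% charcoal-stripped FBS; cells pre-incubated 6 hr, compound 16 hr, 37C/5% CO2; LiveBLAzer B/G FRET substrate 2 h RT; fluorescence intensity read.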
Estrogen receptor beta (Homo sapiens), sequence (Q92731 whole entry, looked up): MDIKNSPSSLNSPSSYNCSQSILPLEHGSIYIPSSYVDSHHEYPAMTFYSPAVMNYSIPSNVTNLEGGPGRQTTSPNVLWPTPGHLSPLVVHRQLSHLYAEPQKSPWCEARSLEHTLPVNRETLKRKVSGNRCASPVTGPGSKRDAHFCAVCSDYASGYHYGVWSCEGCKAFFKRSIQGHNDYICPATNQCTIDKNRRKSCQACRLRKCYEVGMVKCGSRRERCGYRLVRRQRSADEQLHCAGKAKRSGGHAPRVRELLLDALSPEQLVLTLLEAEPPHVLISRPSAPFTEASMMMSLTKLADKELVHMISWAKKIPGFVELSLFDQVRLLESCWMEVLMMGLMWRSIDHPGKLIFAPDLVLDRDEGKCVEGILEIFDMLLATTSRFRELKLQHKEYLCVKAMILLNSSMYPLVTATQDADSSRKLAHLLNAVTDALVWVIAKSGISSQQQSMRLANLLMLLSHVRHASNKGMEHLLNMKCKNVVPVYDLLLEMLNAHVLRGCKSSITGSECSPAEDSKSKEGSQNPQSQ
(In general: In qHTS, concentration-response curves come from the screen itself.)

The target is the same in assay [3]. The assay is described as follows: qHTS assay to identify small molecule antagonists of the estrogen receptor beta (ER-beta) signaling pathway (AID 1259378; active = well fitted inhibition curve with a large enough effect in the signal ratio in the repeat runs, not every such curve was filed as active; the % refers to the signal ratio; also: potency is read from the fitted curve at half-maximal effect). In short, it runs like this:
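ER-beta-UAS-bla HEK293T (GripTite) cells in 2% charcoal-stripped FBS medium were preincubated 6 hr at 37C, dosed with compound, then stimulated with 1 nM E2 (final) for 16 hr; beta-lactamase reporter read by B/G FRET fluorescence after 2 hr substrate loading.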

Assay [4] can be described thus: qHTS assay to identify small molecule agonists of the androgen receptor (AR) signaling pathway in the presence of an antagonist - cell viability counter screen (AID 1259379).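 Also: MDA-kb2 human breast cancer cells carrying an MMTV luciferase reporter; series mostly up to about 92 µM; nearly all actives have a fitted effect of over 25% in size.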 In short, it runs like this: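 Cells: MDA-kb2 (MMTV-luc, AR and GR elements), 3,000/well, 5 hr settle. Added: nilutamide 3.0uM final, then compounds (15 conc.). Incubation: 16 hr, 37C, no CO2. Read-out: CellTiter-Fluor, 1 hr, fluorescence.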

A short description of assay [5]: qHTS assay to identify small molecule agonists of the estrogen receptor beta (ER-beta) signaling pathway - cell viability counter screen (AID 1259380). Also: nearly all actives have a fitted effect of over 30% in size. Also: potency is read from the fitted curve at half-maximal effect. In short, it runs like this:
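HEK293T ER-beta-UAS-bla; 2% CS-FBS; 6 hr pre-plate, 16 hr cpd at 37C/5% CO2; LiveBLAzer read first, then CellTiter-Glo 30 min RT, luminescence.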

Assay [6] in a line: qHTS assay to identify small molecule antagonists of the estrogen receptor beta (ER-beta) signaling pathway - cell viability counter screen (AID 1259382). Also: nearly all actives have a fitted effect of over 55% in size. Also: potency is read from the fitted curve at half-maximal effect. An outline of the steps: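 Cells: ER-beta-UAS-bla HEK293T, 2,000/well, 2% CS-FBS, 6 hr settle. Cpd + E2 (1nM final), 16 hr, 37C/5% CO2. Bla FRET substrate 2 hr RT, then CellTiter-Glo 30 min RT, luminescence.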
A short description of assay [7]: qHTS assay to identify small molecule agonists of the estrogen receptor alpha (ER-alpha) signaling pathway in the presence of an antagonist - cell viability counter screen (AID 1259386).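 Also: cells exposed to compounds for 22 h at 37 °C before the viability read; nearly all actives have a fitted effect of over 30% in size.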 Also: potency is read from the fitted curve at half-maximal effect. In short, it runs like this:
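VM7Luc4E2, stripped-serum pre-culture 5 d; 24hr plating; +ICI-182,780 10.0nM final; cpds 15 conc, 22hr, 37C/5% CO2; CellTiter-Fluor added at 21hr, fluorescence 1hr later.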

The target of assay [8] is Progesterone receptor (Homo sapiens) (UniProt P06401). The assay is described as follows: qHTS assay to identify small molecule agonists of the progesterone receptor (PR) signaling pathway (AID 1346784; calls by dose curve; also: nearly all actives have a fitted effect of over 30% in size). An outline of the steps:
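Beta-lactamase reporter read-out: after 16 hr compound treatment at 37C and a further 2 hr at room temperature with LiveBLAzer B/G FRET substrate, fluorescence was measured in PR-UAS-bla HEK 293T cells grown in 2% charcoal-stripped serum.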

Assay [9] shares this target. Description: qHTS assay to identify small molecule antagonists of the progesterone receptor (PR) signaling pathway (AID 1346795; active = well fitted inhibition curve with a large enough effect in the signal ratio in the repeat runs, not every such curve was filed as active; the % refers to the signal ratio; also: potency is read from the fitted curve at half-maximal effect). An outline of the steps:
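Read-out is fluorescence from the LiveBLAzer B/G FRET substrate, cleaved by a UAS-controlled beta-lactamase in PR-UAS-bla HEK293T cells after 16 hr exposure to compound plus 1 nM promegestone (final), followed by 2 hr at room temperature.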

Assay [10] can be described thus: qHTS assay to identify small molecule antagonists of the progesterone receptor (PR) signaling pathway - cell viability counter screen (AID 1346798). Also: series mostly up to about 92 µM; nearly all actives have a fitted effect of over 50% in size. An outline of the steps: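 HEK293T PR-UAS-bla, 2% charcoal-stripped FBS; 4 hr pre-plate; cpd + R5020, 16 h 37C; LiveBLAzer read first; then CellTiter-Glo 30 min RT, luminescence.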
Assay [11] is described as follows: qHTS assay to identify small molecule agonists of the progesterone receptor (PR) signaling pathway - cell viability counter screen (AID 1346799; calls by dose curve; also: nearly all actives have a fitted effect of over 45% in size). In short, it runs like this:
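Luminescence from CellTiter-Glo, added after the beta-lactamase FRET read in the same wells, gave cytotoxicity in PR-UAS-bla HEK293T cells treated with compounds for 16 hr at 37C.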

Assay [12] is described as follows: qHTS assay to identify small molecule antagonists of the TGF-beta/Smad signaling pathway - cell viability counter screen (AID 1346824). Also: nearly all actives have a fitted effect of over 50% in size. An outline of the steps: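 SBE-bla HEK 293T cells were plated overnight at 37 C, then given compounds in DMSO plus TGF-beta1 (added as 0.25 ng/mL solution) for 5 hr. After the bla read, CellTiter-Glo was added to the same wells and luminescence read after 30 min at room temperature.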

Assay [13] in a line: qHTS assay to identify small molecule agonists of the TGF-beta/Smad signaling pathway - cell viability counter screen (AID 1346829). Also: top concentration of the series differs between compounds; nearly all actives have a fitted effect of over 45% in size. An outline of the steps:
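HEK 293T SBE-bla line, 5 hr compound exposure at 37 C, multiplexed CellTiter-Glo viability read by luminescence.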

Assay [14] can be described thus: qHTS assay to identify small molecule agonists of the TGF-beta/Smad signaling pathway (AID 1346859; active = well fitted activation curve with a large enough effect in the signal ratio in the repeat runs, not every such curve was filed as active; the % refers to the signal ratio; also: series mostly up to about 77 µM). An outline of the steps: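 SBE-bla HEK 293T, 4,000 cells/well, plated o/n; cpd in DMSO, 5 hr, 37 C/5% CO2; B/G FRET substrate 2 hr RT; ex 405, em 460/530 nm.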
In assay [15] the target is Androgen receptor (Homo sapiens) (UniProt P10275). Description: qHTS assay to identify small molecule agonists of the androgen receptor (AR) signaling pathway in the presence of an antagonist (AID 1259381; calls by dose curve; also: nearly all actives have a fitted effect of over 15% in size). In short, it runs like this: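 MDA-kb2 cells, 3,000/well, rested 5hr at 37C/0% CO2 → nilutamide 3.0uM final or buffer → compounds, 15 conc. → 16hr at 37C → ONE-Glo, 30min RT → luminescence.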
Androgen receptor (Homo sapiens), sequence (P10275 whole entry, looked up): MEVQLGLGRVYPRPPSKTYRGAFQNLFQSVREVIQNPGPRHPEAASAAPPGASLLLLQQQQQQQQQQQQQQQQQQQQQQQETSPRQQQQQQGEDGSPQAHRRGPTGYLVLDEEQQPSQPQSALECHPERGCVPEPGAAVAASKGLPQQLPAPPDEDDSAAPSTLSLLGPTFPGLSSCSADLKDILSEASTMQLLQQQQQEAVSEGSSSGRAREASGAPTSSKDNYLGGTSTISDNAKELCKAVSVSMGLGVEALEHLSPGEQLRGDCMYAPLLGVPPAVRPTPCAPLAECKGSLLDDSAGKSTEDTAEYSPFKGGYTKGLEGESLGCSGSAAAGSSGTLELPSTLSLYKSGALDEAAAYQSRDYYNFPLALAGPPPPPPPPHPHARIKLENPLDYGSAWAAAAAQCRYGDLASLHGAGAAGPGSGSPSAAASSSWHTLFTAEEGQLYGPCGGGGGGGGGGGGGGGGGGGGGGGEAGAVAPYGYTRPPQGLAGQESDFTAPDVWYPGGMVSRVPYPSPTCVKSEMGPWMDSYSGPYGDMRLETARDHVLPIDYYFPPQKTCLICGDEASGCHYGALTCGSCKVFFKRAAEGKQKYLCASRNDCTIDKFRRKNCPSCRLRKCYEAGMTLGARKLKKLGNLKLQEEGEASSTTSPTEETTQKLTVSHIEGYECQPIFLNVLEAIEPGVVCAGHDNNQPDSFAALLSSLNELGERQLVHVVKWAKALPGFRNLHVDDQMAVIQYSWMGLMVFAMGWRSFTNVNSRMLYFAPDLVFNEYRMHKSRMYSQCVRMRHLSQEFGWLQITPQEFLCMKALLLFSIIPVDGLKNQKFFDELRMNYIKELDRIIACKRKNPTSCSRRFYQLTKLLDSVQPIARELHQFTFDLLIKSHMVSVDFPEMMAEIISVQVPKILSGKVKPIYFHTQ

The target of assay [16] is Estrogen receptor (Homo sapiens) (UniProt P03372). Description: qHTS assay to identify small molecule agonists of the estrogen receptor alpha (ER-alpha) signaling pathway in the presence of an antagonist (AID 1259383; calls by dose curve; also: top concentration of the series differs between compounds; nearly all actives have a fitted effect of over 15% in size). In short, it runs like this: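 VM7Luc4E2, endog. ER-alpha + 4×ERE-luc; charcoal-stripped FBS, phenol red-free, 5 d; 24hr plating; +10.0nM ICI-182,780 (final); cpds 15 conc, 22hr, 37C/5% CO2; ONE-Glo luminescence.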
Estrogen receptor (Homo sapiens), sequence (P03372 whole entry, looked up): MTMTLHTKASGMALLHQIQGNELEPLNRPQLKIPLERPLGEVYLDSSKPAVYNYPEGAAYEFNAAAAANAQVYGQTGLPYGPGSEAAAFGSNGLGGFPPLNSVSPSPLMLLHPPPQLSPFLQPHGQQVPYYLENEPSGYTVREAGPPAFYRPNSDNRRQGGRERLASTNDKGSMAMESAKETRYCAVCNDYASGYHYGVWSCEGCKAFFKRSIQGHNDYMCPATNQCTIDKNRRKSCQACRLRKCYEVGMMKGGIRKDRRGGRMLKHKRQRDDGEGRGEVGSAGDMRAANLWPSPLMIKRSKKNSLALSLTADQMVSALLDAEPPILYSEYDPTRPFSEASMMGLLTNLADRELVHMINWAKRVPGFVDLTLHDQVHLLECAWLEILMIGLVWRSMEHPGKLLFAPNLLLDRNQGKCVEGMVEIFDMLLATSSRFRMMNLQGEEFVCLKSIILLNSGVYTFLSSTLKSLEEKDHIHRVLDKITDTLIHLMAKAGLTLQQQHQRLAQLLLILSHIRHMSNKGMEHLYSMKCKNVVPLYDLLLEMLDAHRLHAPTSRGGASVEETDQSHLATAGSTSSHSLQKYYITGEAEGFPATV

Assay [17] is described as follows: qHTS assay to identify small molecule agonists or antagonists of the thyroid stimulating hormone receptor (TSHR) signaling pathway - wild type cell line counter screen (AID 1259384; calls by dose curve). In short, it runs like this:
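Wild-type HEK293 cells were plated 18 h at 37 C/5% CO2, pin-dosed with compound plus Ro20-1724 medium, held 30 min at room temperature, then given cAMP-d2 and anti-cAMP-cryptate; fluorescence was read after 1 h. Fifteen concentrations, triplicate.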

In assay [18] the target is Thyrotropin receptor (Homo sapiens) (UniProt P16473). The assay is described as follows: qHTS assay to identify small molecule antagonists of the thyroid stimulating hormone receptor (TSHR) signaling pathway (AID 1259385; calls by dose curve; also: nearly all actives have a fitted effect of over 20% in size). An outline of the steps: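 TSHR-HEK293 cells were plated and held 18 h at 37C/5% CO2, then given compound plus Ro20-1724 and stimulated with TSH at 1.5 ng/mL final. After 30 min at room temperature, cAMP was detected with cAMP-d2/anti-cAMP-cryptate (1 h) by fluorescence.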
Thyrotropin receptor (Homo sapiens), sequence (P16473 whole entry, looked up): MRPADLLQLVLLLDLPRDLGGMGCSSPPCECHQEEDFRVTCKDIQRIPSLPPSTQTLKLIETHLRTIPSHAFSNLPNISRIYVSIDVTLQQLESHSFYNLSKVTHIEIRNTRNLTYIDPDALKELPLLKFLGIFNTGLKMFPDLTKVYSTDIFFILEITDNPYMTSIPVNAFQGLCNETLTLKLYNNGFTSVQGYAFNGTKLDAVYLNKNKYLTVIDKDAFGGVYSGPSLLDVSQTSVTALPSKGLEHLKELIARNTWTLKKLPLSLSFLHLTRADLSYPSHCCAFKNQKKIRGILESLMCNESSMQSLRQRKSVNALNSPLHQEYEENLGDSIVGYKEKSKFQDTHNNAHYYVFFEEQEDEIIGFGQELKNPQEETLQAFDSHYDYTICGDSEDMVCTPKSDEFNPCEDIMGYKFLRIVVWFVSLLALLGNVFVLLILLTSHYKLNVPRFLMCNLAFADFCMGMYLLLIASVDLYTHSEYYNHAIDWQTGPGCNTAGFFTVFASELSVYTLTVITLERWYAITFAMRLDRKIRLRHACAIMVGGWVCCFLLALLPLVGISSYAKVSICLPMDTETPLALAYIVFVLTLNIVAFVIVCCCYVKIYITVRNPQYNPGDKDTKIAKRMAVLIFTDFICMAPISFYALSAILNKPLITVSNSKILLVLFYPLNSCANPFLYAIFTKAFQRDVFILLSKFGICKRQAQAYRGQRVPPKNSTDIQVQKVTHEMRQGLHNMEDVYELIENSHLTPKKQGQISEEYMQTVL

Assay [19] concerns the target Thyrotropin-releasing hormone receptor (Homo sapiens) (UniProt P34981). Description: qHTS assay to identify small molecule antagonists of the thyrotropin-releasing hormone receptor (TRHR) signaling pathway (AID 1346877; active = well fitted inhibition curve with a large enough effect in the repeat runs, not every such curve was filed as active; also: series mostly up to about 51 µM). In short, it runs like this: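 Intracellular calcium fluorescence, read kinetically every second over 3 min, reports TRH-evoked signalling in HEK293 cells carrying TRHR. Test compounds were added 5 min ahead of a 1 nM TRH challenge.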

Assay [20] has the same target. The assay is described as follows: qHTS assay to identify small molecule agonists of the thyrotropin-releasing hormone receptor (TRHR) signaling pathway (AID 1346891; calls by dose curve; also: series mostly up to about 58 µM). An outline of the steps: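 Intracellular calcium rise, read as fluorescence every second for 3 min, served as the agonist signal in dye-loaded HEK293 cells expressing TRHR; each compound ran at 15 concentrations in triplicate.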

Where “and” joins values, the source holds several entries; their conditions need not be identical. Equal values may be shown once. Results filed as inconclusive are left out. The source holds several records for some structures; these can differ, active in one and inactive in another. Calls of active or inactive are those of the source. Unless noted, calls follow the shape of the dose curve; as a rule, active = well fitted curve in the direction sought with a large enough effect in the repeat runs; inconclusive = weak or mixed curves; inactive = no such curve, though single readings can be large; an effect the other way counts as inactive or inconclusive.

Thyrotropin-releasing hormone receptor (Homo sapiens), sequence (P34981 whole entry, looked up): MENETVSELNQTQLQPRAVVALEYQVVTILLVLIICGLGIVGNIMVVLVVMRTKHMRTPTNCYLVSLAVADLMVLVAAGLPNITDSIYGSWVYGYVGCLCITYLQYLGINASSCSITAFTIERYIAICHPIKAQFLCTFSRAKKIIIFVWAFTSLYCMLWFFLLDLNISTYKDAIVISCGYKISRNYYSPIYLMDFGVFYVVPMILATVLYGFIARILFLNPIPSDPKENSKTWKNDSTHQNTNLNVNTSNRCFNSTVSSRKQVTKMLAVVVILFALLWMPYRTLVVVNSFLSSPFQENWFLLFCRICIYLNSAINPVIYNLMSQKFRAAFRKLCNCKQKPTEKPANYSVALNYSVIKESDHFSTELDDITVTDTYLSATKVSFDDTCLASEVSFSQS
Progesterone receptor (Homo sapiens), sequence (P06401 whole entry, looked up): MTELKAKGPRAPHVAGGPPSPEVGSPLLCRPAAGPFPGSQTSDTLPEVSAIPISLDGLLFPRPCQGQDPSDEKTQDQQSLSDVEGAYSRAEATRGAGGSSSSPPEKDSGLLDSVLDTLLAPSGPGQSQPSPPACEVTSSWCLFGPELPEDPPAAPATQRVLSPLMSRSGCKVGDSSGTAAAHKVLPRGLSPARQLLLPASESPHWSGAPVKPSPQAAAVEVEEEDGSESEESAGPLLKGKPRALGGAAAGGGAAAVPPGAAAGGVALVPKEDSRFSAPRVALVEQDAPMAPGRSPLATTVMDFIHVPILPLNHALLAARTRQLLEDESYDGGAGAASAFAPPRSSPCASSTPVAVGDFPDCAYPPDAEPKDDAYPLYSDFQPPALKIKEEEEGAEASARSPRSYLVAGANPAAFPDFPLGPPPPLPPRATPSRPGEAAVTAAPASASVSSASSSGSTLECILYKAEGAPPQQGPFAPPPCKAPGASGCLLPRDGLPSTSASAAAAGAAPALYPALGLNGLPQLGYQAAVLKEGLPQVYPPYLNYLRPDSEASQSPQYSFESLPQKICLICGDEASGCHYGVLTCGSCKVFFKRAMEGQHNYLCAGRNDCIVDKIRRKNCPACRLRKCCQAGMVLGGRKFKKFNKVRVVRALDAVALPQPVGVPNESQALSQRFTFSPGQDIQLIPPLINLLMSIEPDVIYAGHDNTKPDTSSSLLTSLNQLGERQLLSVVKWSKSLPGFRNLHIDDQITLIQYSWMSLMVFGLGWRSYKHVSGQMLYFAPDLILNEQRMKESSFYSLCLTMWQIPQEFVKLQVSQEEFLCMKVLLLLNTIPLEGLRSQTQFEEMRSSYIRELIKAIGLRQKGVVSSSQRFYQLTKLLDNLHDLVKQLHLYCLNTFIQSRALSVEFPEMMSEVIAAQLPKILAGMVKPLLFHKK

As for `O=C(O)c1cc(Cl)ccc1Cl`, the Potency result in assay [1], in assay [2], in assay [3], in [4], in assay [5] and in assay [6] was “inactive” throughout. Besides, the Potency entry in assay [7], in [8], in assay [9], in [10], in assay [11] and in assay [12] was “inactive” throughout. Besides, in assay [13], the Potency result is “inactive”. Moreover, the outcome in assay [14] was inactive.
`CN(C1CCCCC1)C1CCCCC1`: the Potency result in assay [1], in [2], in assay [3], in assay [4], in assay [5] and in assay [15] was “inactive” throughout. The Potency result in [6], in assay [16], in assay [18], in [8], in assay [10] and in assay [11] was “inactive” in each case. Also, the Potency result in assay [12], in assay [13] and in [19] was “inactive” each time. Moreover, the compound was classed as inactive in assay [17], in [14] and in assay [20].
Regarding `O=[N+]([O-])c1cc(Cl)c(Cl)cc1Cl`, the Potency result in assay [1], in [2], in [3], in assay [5], in [6] and in [16] was “inactive” throughout. The Potency result in assay [7], in assay [8], in assay [9], in [10], in [11] and in assay [12] was “inactive” in each case. The Potency entry in assay [13] was “inactive”. The compound was classed as inactive in [14].
In the case of `CN1C[C@H](C(=O)N[C@]2(C)O[C@@]3(O)[C@@H]4CCCN4C(=O)[C@H](Cc4ccccc4)N3C2=O)C=C2c3cccc4[nH]cc(c34)C[C@H]21`, the Potency was 3.87 µM (active) in [1]; 27.4 µM (active) in [3]; 21.8 µM (active) and 7.16 µM (active) in assay [5]; 54.7 µM (active) in assay [6]; 24.4 µM (active) and 20.2 µM (active) in assay [7]; 48.8 µM (active) and inactive in assay [9]. In addition, the Potency result in assay [2], in [16], in [18], in assay [8], in assay [10] and in assay [11] was “inactive” in each case. Besides, the Potency result in [12], in assay [13] and in assay [19] was “inactive” each time. Besides, the compound was called inactive in assay [14] and in [20].
`CC(C)c1ccc(NC(=O)N(C)C)cc1`: the Potency result in assay [1], in assay [2], in assay [3], in [4], in assay [5] and in [6] was “inactive” in each case. The Potency result in [16], in assay [18], in assay [7], in assay [8], in assay [9] and in assay [10] was “inactive” each time. The Potency result in [11], in [12], in assay [13] and in assay [19] was “inactive” throughout. Also, the call in assay [17], in assay [14] and in [20] was inactive.
For `COP(=O)(OC)OC(Br)C(Cl)(Cl)Br` (centres undefined), the Potency in assay [1] was 12.2 µM (active). The Potency entry in assay [2], in assay [3], in assay [4], in assay [5], in assay [15] and in [6] was “inactive” each time. The Potency entry in assay [16], in assay [18], in assay [7], in assay [8], in assay [9] and in [10] was “inactive” each time. For the same compound, the Potency result in assay [11], in [12], in assay [13] and in assay [19] was “inactive” in each case. In addition, the result in [17], in assay [14] and in [20] was inactive.
With `Cc1ncc(C[n+]2csc(CCO)c2C)c(N)n1`, the Potency result in assay [1], in assay [2], in [3], in assay [4], in assay [5] and in assay [6] was “inactive” each time. The Potency result in assay [18], in assay [7], in assay [10], in [11], in assay [12] and in assay [13] was “inactive” each time. Besides, in assay [19], the Potency result was “inactive”. Further, the compound was classed as inactive in assay [17], in assay [14] and in assay [20].
Regarding `O=C=NC1CCCCC1`, the Potency entry in [1], in assay [2], in [3], in [4], in assay [5] and in assay [6] was “inactive” each time. For the same compound, the Potency result in assay [16], in [18], in assay [7], in [9], in assay [11] and in assay [12] was “inactive” throughout. In addition, the Potency entry in [13] and in assay [19] was “inactive” throughout. Also, the outcome in assay [17] and in [20] was inactive.
